Here are results for 56 molecules from paper PMC4336329 (PLoS ONE, 2015).

Out of some 310,000 compounds screened, about 2,200 (0.71%) showed an effect of 50% or more. Effects have a minus sign here. The list comes from a sample in which strong results are over-represented; it also holds similar structures and randomly drawn compounds.

The target of the experiment is human ether-à-go-go-related gene (hERG) potassium channel (human, UniProt Q12809). Put plainly: primary screen, population patch clamp on CHO cells stably expressing hERG; higher = less effect of the substance.
Chain of human ether-à-go-go-related gene (hERG) potassium channel (Q12809 whole entry, looked up): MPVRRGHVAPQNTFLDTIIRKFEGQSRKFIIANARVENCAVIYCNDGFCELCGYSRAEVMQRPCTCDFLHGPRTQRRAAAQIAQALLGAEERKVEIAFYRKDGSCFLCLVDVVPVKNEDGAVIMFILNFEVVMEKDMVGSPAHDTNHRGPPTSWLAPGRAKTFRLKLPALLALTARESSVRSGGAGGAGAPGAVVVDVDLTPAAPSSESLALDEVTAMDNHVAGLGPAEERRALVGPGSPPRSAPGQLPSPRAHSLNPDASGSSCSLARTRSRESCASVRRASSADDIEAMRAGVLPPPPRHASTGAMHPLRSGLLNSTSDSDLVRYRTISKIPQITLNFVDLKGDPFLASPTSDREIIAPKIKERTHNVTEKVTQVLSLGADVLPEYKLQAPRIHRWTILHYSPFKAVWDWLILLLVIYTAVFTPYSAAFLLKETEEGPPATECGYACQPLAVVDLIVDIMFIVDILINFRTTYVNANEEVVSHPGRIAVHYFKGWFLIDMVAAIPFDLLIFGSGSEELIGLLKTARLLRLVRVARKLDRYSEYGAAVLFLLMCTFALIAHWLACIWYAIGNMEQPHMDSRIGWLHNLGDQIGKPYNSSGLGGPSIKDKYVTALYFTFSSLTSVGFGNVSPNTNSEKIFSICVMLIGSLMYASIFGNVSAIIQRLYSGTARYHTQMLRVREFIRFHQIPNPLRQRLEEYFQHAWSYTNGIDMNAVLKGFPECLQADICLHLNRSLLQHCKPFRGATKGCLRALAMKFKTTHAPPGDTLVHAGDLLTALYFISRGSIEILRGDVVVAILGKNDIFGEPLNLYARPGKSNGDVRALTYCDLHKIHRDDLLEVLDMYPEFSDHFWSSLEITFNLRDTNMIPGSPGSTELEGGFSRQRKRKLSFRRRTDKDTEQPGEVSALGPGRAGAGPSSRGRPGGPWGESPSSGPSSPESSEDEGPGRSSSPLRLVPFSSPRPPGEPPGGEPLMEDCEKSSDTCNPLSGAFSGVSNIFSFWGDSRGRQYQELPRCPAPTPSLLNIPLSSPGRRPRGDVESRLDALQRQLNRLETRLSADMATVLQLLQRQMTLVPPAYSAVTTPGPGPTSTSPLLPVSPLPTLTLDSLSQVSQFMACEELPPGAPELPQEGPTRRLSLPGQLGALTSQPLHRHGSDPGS
On to `O=[N+]([O-])c1cccc(C(=NCc2ccccc2)NO)c1`, for which the “hERG current change (%, negative = inhibition) at 1uM” value is recorded as 15.5%.

As to `N=c1c2c(-c3ccccc3)c(-c3ccccc3)n(Cc3ccco3)c2ncn1CCN1CCOCC1`, the “hERG current change (%, negative = inhibition) at 1uM” value is given as -72.3%.

Regarding `CCOC(=O)c1c(C)[nH]c(C(=O)C(C)OC(=O)c2ccc(NC(=O)CC#N)cc2)c1C` (centres unmarked), the “hERG current change (%, negative = inhibition) at 1uM” value is 17.5%.

In the case of `Fc1ccc(N2Cc3ccsc3C=N2)cc1`, the “hERG current change (%, negative = inhibition) at 1uM” value is 9.09%.

Turning to `CN(C)C(=O)CCC(=O)N(C)CC1CCCN(CCc2ccc(F)cc2)C1` (centres unmarked), the “hERG current change (%, negative = inhibition) at 1uM” value amounted to -0.257%.

For `CN1CCN(C(c2ccc(C(F)(F)F)cc2)c2ccc3cccnc3c2O)CC1` (centres unmarked), the “hERG current change (%, negative = inhibition) at 1uM” value was determined as 7.36%.

For `O=C(N/N=C/c1cc([N+](=O)[O-])cc([N+](=O)[O-])c1O)C(O)(c1ccccc1)c1ccccc1`, the “hERG current change (%, negative = inhibition) at 1uM” value came out at 0.978%.

`O=C(NC1CCN(Cc2ccc(F)cc2)CC1)c1ccccc1`: the “hERG current change (%, negative = inhibition) at 1uM” value turned out to be -15.9%.

On to `Cc1cccc(NC(=O)CN2CCN(C(=O)C(C)Oc3ccc(C#N)cc3)CC2)c1C` (centres unmarked), for which the “hERG current change (%, negative = inhibition) at 1uM” value is reported as -54.7%.

Turning to `CCn1c(/C=C/N(C(C)=O)c2ccccc2)[n+](CCCS(=O)(=O)[O-])c2cc(Cl)c(Cl)cc21`, the “hERG current change (%, negative = inhibition) at 1uM” value came to 10.6%.

On to `CCCCN(C(=O)CSc1nn(-c2ccc(F)cc2)c(=S)s1)c1c(N)n(CCCC)c(=O)[nH]c1=O`, for which the “hERG current change (%, negative = inhibition) at 1uM” value is 8.15%.

Turning to `Cc1ccc(N2CC(C(=O)Oc3cccc(N4C(=O)CCC4=O)c3)CC2=O)cc1` (centres unmarked), the “hERG current change (%, negative = inhibition) at 1uM” value was -8.29%.

Take `Cc1nn(C)c(C(=O)N2CCc3ccccc32)c1Br`: the “hERG current change (%, negative = inhibition) at 1uM” value came out at 4.79%.

Consider `O=C(COC(=O)COc1ccc(Br)cc1)NCCC1=CCCCC1`, for which the “hERG current change (%, negative = inhibition) at 1uM” value amounted to 1.54%.

For the molecule `CCn1c(SCC(=O)Nc2cc(NC(C)=O)ccc2OC)nnc1-c1cccnc1`, the “hERG current change (%, negative = inhibition) at 1uM” value was 7.42%.

Turning to `Cc1c(NC(=S)N2CCN(c3cccc(Cl)c3)CC2)c(=O)n(-c2ccccc2)n1C`, the “hERG current change (%, negative = inhibition) at 1uM” value came out at 9.46%.

As for `O=C(CCN1CCN(c2ccccc2F)CC1)Nc1ccccc1Cl`, the “hERG current change (%, negative = inhibition) at 1uM” value was 7.43%.

For the molecule `CCOC(=O)c1c(NC(=O)C(NCCN(C)C)c2ccccc2)sc2c1CCCC2` (centres unmarked), the “hERG current change (%, negative = inhibition) at 1uM” value is recorded as -77.2%.

Regarding `COc1cccc(OC)c1CN1CCCC(C(=O)c2ccccc2SC)C1` (centres unmarked), the “hERG current change (%, negative = inhibition) at 1uM” value is on record as -37.8%.

As to `Cc1sc2ncnc(NCC(C)(C)N3CCOCC3)c2c1C`, the “hERG current change (%, negative = inhibition) at 1uM” value is -63.6%.

For the molecule `Cc1ccc(-c2csc(NC(=S)NC(=O)/C=C/c3ccco3)n2)cc1`, the “hERG current change (%, negative = inhibition) at 1uM” value is listed as 23.2%.

`Cc1ccc(Cn2c(=N)c(C(=O)NCC3CCCO3)cc3c(=O)n4cccc(C)c4nc32)cc1` (centres unmarked): the “hERG current change (%, negative = inhibition) at 1uM” value is -85.9%.

With `O=C(O)c1cccc(N2C(=O)CSC2=S)c1`, the “hERG current change (%, negative = inhibition) at 1uM” value was 11.7%.

Consider `CC(C)[C@H](NC(=O)CCn1nnc2ccccc2c1=O)C(=O)O`, for which the “hERG current change (%, negative = inhibition) at 1uM” value amounted to 17.3%.

For the molecule `CCN(CC)CCNCC(O)(c1ccc(Cl)cc1)c1ccc(Cl)cc1`, the “hERG current change (%, negative = inhibition) at 1uM” value is on record as -84.4%.

As to `NC(=O)C1CCN(CC(=O)Nc2ccccc2C(=O)NC2CC2)CC1`, the “hERG current change (%, negative = inhibition) at 1uM” value amounted to 10.7%.

Regarding `O=c1c2c3c(sc2nc2n1CCCCC2)CCC3`, the “hERG current change (%, negative = inhibition) at 1uM” value is 10.9%.

Regarding `COc1cccc(CC2(CO)CCCN(Cc3ccc(OC)c(C)c3OC)C2)c1` (centres unmarked), the “hERG current change (%, negative = inhibition) at 1uM” value is -80.2%.

Turning to `Cc1cc(=O)oc2c3c(cc(OCC(=O)NCc4ccco4)c12)OC(C)(C)CC3`, the “hERG current change (%, negative = inhibition) at 1uM” value came out at -1.54%.

Consider `O=C(CSc1nnnn1-c1ccc2c(c1)OCCO2)OC1CCCCC1`, for which the “hERG current change (%, negative = inhibition) at 1uM” value is 6.23%.

On to `O=c1[nH]c(C2CCCN(S(=O)(=O)c3ccc(F)cc3)C2)nc2c1nnn2Cc1ccccc1` (centres unmarked), for which the “hERG current change (%, negative = inhibition) at 1uM” value was 7.82%.

Regarding `Cc1cccnc1NC(=O)Nc1cccc2ccccc12`, the “hERG current change (%, negative = inhibition) at 1uM” value amounted to 0.589%.

As for `CCOc1cc(CN2CCCC(CO)(Cc3ccc(F)cc3F)C2)ccc1OC` (centres unmarked), the “hERG current change (%, negative = inhibition) at 1uM” value was -10.8%.

With `O=C(Oc1coc(CSc2ncccn2)cc1=O)c1ccc(Br)o1`, the “hERG current change (%, negative = inhibition) at 1uM” value came to 11.6%.

On to `O=C(CCc1ccccc1)Nc1sc2c(c1C(=O)O)CCCC2`, for which the “hERG current change (%, negative = inhibition) at 1uM” value is 20.1%.

Consider `CC(C)C(Sc1nc(-c2ccccc2)cc(-c2ccccc2)c1C#N)C(=O)O` (centres unmarked), for which the “hERG current change (%, negative = inhibition) at 1uM” value is recorded as 9.23%.

Take `CC(C)N1CCN(Cc2cccn2-c2ccccn2)CC1CCO` (centres unmarked): the “hERG current change (%, negative = inhibition) at 1uM” value stood at -16%.

`O=C1OCCC1Sc1nc2ccccc2c(=O)n1Cc1ccc(F)cc1` (centres unmarked): the “hERG current change (%, negative = inhibition) at 1uM” value was found to be -37.5%.

Take `CCN(CC)CCn1c(NS(=O)(=O)c2ccc(C)cc2)nc2ccccc21`: the “hERG current change (%, negative = inhibition) at 1uM” value is -17.8%.

In the case of `O=C(c1cc(-c2ccccc2)nc2ccccc12)N1CCN(c2ccccn2)CC1`, the “hERG current change (%, negative = inhibition) at 1uM” value stood at 1.88%.

As to `Cc1cccc(Cn2c(=O)n(CCCC(=O)NCc3ccco3)c(=O)c3ccccc32)c1`, the “hERG current change (%, negative = inhibition) at 1uM” value was found to be -4.67%.

On to `COc1ccc(C(=O)N2CCN(c3cccc(Cl)c3)CC2)cc1S(=O)(=O)NC1CC1`, for which the “hERG current change (%, negative = inhibition) at 1uM” value is given as -79.6%.

With `O=C(NC1CC1)c1ccc(S(=O)(=O)NC2CCCCCC2)cc1`, the “hERG current change (%, negative = inhibition) at 1uM” value is 2.1%.

For the molecule `CC(C)S(=O)(=O)N1CCN(c2ccnc3cc(Cl)ccc23)CC1`, the “hERG current change (%, negative = inhibition) at 1uM” value was -55.2%.

As for `Cn1cccc1Cc1nnc(SCC(=O)N2CCCC2)n1CCc1ccccc1`, the “hERG current change (%, negative = inhibition) at 1uM” value is 10.7%.

As for `COc1cc(CCC(=O)OCC(=O)Nc2ccc(F)c(F)c2)cc(OC)c1OC`, the “hERG current change (%, negative = inhibition) at 1uM” value is given as 3.59%.

On to `Cc1ccc(C(=O)N/C(=C/c2ccco2)C(=O)N2CCOCC2)cc1`, for which the “hERG current change (%, negative = inhibition) at 1uM” value is on record as 8.19%.

On to `Cc1ccccc1NC(=O)CN1CCN(C(=O)c2ccco2)CC1`, for which the “hERG current change (%, negative = inhibition) at 1uM” value is given as 5.5%.

In the case of `Cl.Fc1ccc(CN2C3=NCCCN3c3ccccc32)cc1`, the “hERG current change (%, negative = inhibition) at 1uM” value is on record as -32.8%.

As for `O=C1N[C@@H](Cc2cn(S(=O)(=O)c3c(F)c(F)c(F)c(F)c3F)c3ccccc23)C(=O)N[C@H]1Cc1ccccc1`, the “hERG current change (%, negative = inhibition) at 1uM” value worked out at 10.7%.

`Cn1c(CCN2CCN(c3ccccn3)CC2)nc2cc(NC(=O)COc3ccc([N+](=O)[O-])cc3)ccc21`: the “hERG current change (%, negative = inhibition) at 1uM” value is on record as 9.63%.

With `CN(C)CCCOC(=O)c1ccc(Cl)cc1Cl.Cl`, the “hERG current change (%, negative = inhibition) at 1uM” value is recorded as -7.49%.

With `Cc1ccc(C)c(NC(=S)NNC(=O)c2csc(C(C)C)c2)c1`, the “hERG current change (%, negative = inhibition) at 1uM” value is listed as 0.742%.

Consider `O=C(NCC(c1ccco1)N1CCCC1)c1ccccc1Sc1ccc(C(F)(F)F)cc1[N+](=O)[O-]` (centres unmarked), for which the “hERG current change (%, negative = inhibition) at 1uM” value is 4.07%.

For `COc1ccc(NC(=O)CSc2nc3ccccc3c(=O)n2CCCN2CCC(C)CC2)c(OC)c1`, the “hERG current change (%, negative = inhibition) at 1uM” value was -72.1%.

In the case of `CC[C@]12CCCN3CCc4c(n(c5ccccc45)[C@@](O)(C(=O)OC)C1)[C@@H]32`, the “hERG current change (%, negative = inhibition) at 1uM” value is on record as -85.4%.
